Pf apPOL block: Pf-apPOL inhibitors, biochemical, fluorescence; hit rate 0.25% among 210,000; Plasmodium falciparum apicoplast DNA polymerase (apPOL); Recombinant Pf-apPOL, molecular beacon fluorescence, 1.5 h; inhibition, % at 10 µM; AID 1794808, 2022
mHTT-CaM PPI inh: mutant huntingtin-calmodulin interaction inhibitors – biochemical, AlphaScreen, primary screen; hit rate 3.6% among 190,000; AlphaScreen His-mHTT/GST-CaM binding, luminescence; inhibition, % at 15 µM
Large screens that a line does not name were inactive; ! = a repeat was not active. Many of the other results were omitted from the sample, so hits are more common in it than they were. Cut-off read from the data, not from the text of the source: active = inhibition above about 50%; inactive = the rest.

Cc1cccc(NC(=O)CN(C)S(=O)(=O)c2ccc3[nH]c4c(c3c2)CCCC4)c1	mHTT-CaM PPI inh 64
COc1ccc(CN2CCc3nc(N4CCN(c5ccccn5)CC4)ncc3C2)c(OC)c1	none
C=CCOC(=O)COc1ccc2c(=O)c(Oc3cccc(OC)c3)c(C)oc2c1	none
COc1ccc(S(=O)(=O)Nc2ccc(F)cc2F)cc1OC	none
Cc1cc(C)nc(SC2=CS(=O)(=O)c3ccccc32)n1	none
COc1cccc(C=C2Oc3c(ccc4c3CN(Cc3ccncc3)CO4)C2=O)c1OC	none
c1ccc2sc(SCCCNCCCN3CCOCC3)nc2c1	none
CN(C)CCNC(=O)c1cc2c(n1C)CCN(Cc1ccccc1)C2	none
N#CC1=C(N)OC(c2ccccc2)=C(n2cnc([N+](=O)[O-])c2)C1c1cccnc1 (centres undefined)	none
O=C1C=C/C(=C/c2ccc(Br)o2)O1	none (no result: Pf apPOL block)
CCOc1ccc(Oc2nc3ccc(C)cc3n3c(C)nnc23)cc1	none
COc1cc(C2C=C(c3ccc(Cl)cc3)Nc3nnnn32)cc(OC)c1OC (centres undefined)	none
O=C1NN(c2cccc(Br)c2)C(=O)/C1=C/c1ccc(O)cc1	none
O=C(c1ccccc1F)N1CC(C(=O)N2CCCC2)C(c2ccc(F)cc2)C1 (centres undefined)	none
CCN1CCC2(CC1)N=C(c1ccc(F)cc1)CC(c1cc(Cl)ccc1O)N2 (centres undefined)	none
Cc1ccc(C(=O)N2CCn3c(nnc3C(C)C)C2)cc1F	none
Cc1ccc(C(=O)N2CCc3c(c(-c4nc(-c5ccccc5F)no4)nn3C)C2)cc1F	none
Cc1[nH]nc(-c2ccccc2)c1Br	none
CCN(CC)C(=O)CN(c1ccc(OC)c(OC)c1)S(=O)(=O)c1ccc(C)cc1	none
Cc1ccc(C(=O)N2CCCC(COc3ccc(C(=O)NC4CC4)cc3)C2)c(C)c1 (centres undefined)	none
Oc1c(C(Nc2ccccn2)c2ccccc2F)ccc2cccnc12 (centres undefined)	mHTT-CaM PPI inh 100
O=C(O)C1Nc2c(O)ccc(Br)c2C2C=CCC12 (centres undefined)	mHTT-CaM PPI inh 100.3
CCOc1ccc(C2C(C#N)=C(C(C#N)C#N)NC(O)(C3CC3)C2[n+]2ccc(C)cc2)cc1 (centres undefined)	none
CCC(C)NC(=O)CN1C(=O)/C(=C/c2ccccc2F)Sc2ccccc21 (centres undefined)	none
O=C1CSC(=O)N1CC(O)COc1ccc(OCC(O)CN2C(=O)CSC2=O)cc1 (centres undefined)	Pf apPOL block 70
O=[N+]([O-])c1cc2c(cc1C=Nc1ccccc1)OCO2	mHTT-CaM PPI inh 78
O=C(c1ccccc1)c1cc(Cl)cc2c1NC(C(=O)O)C1CC=CC21 (centres undefined)	none
COc1cc(C2CC(=O)Oc3cc(O)ccc32)cc(OC)c1OC (centres undefined)	none
O=C(NC1CC1)c1csc(COc2ccc(Cl)cc2)n1	none
COc1ccccc1-c1cc(C(=O)NCc2ccccn2)n(C)n1	mHTT-CaM PPI inh 100
Cc1ccc(NC(=O)C2(c3ccccc3)CCOCC2)cc1	none
Cc1cc(C)c(C#N)c(OC(=O)c2cccs2)n1	none (no result: mHTT-CaM PPI inh)
Cc1cc(Nc2ccc(O)cc2)c2cc(Cl)ccc2n1	none
O=C(Nc1c2c(nn1-c1ccc(Oc3ccccc3)cc1)CSC2)c1ccco1	mHTT-CaM PPI inh 96
CC(=O)Nc1nc2ccccc2n1CCN(C)C	none
COc1cccc(-c2ccc(CN3C(C)C(=O)N(Cc4cn(Cc5ccco5)nn4)CCS3(=O)=O)cc2)c1OC (centres undefined)	none
CC(=O)N(CCC1(Cc2ccccc2)CCOC(C)(C)C1)Cc1ccccc1 (centres undefined)	mHTT-CaM PPI inh 56
O=C(Nc1ccc(SCc2ccccn2)nn1)c1ccco1	none
Cc1cccc(C(=O)N2N=C(C(F)(F)F)CC2(O)c2ccc(Br)cc2)c1 (centres undefined)	mHTT-CaM PPI inh 72.0
N#C/C(=C\c1ccc(-c2cc(Cl)cc(Cl)c2)o1)c1nn(CCO)c(N)c1C#N	mHTT-CaM PPI inh 58
OCCCc1nc2n(n1)C(c1cccc(Cl)c1)C=C(c1ccc(F)cc1)N2 (centres undefined)	none
CS(=O)(=O)N(CC(=O)NCc1ccncc1)c1cc(C(F)(F)F)ccc1Cl	none
O=C(O)c1ccnc(-c2cc(C(=O)O)ccn2)c1	none (no result: mHTT-CaM PPI inh)
CC1=C(Br)C(=O)c2ccccc2C1=O	none
O=C(Cc1ccc(Cl)cc1)N1CCc2[nH]cnc2C1c1ccccn1 (centres undefined)	mHTT-CaM PPI inh 91
CN(CC(=O)Nc1cccc(F)c1)S(=O)(=O)c1ccc(Br)s1	none
CCOc1ccc2ncc(C#N)c(N3CCC(C(=O)Nc4cccc(C)c4)CC3)c2c1	none
O=C1NC(=O)/C(=C/c2ccccc2OCc2ccc([N+](=O)[O-])cc2)S1	none
CC(Oc1cccc2cccnc12)C(=O)O (centres undefined)	none
O=C1c2ccccc2C(=O)c2c1oc1c3c(ccc21)OCN(Cc1ccccc1)C3	none
O=C(CCN1CCCCC1)Nc1cnc(-c2cccnc2)nc1	none
O=c1/c(=C/c2ccc(Br)c([N+](=O)[O-])c2)sc2nc3ccccc3n12	none
COc1cccc(OCC2CN(C(=O)Nc3ccccc3)CCO2)c1 (centres undefined)	none
c1ccc(-c2ccc(-c3ccccn3)nn2)nc1	mHTT-CaM PPI inh 100 (no result: Pf apPOL block)
CCOC(=O)Cc1csc(NC(=O)CSc2ccccn2)n1	none (no result: mHTT-CaM PPI inh)
Cc1ccc(OCC(=O)N2CCCCC2CCN2CCCCC2)cc1C (centres undefined)	mHTT-CaM PPI inh 54
N#Cc1cc(Cc2ccc(N)c(C#N)c2)ccc1N	none
O=c1c(S(=O)(=O)N2CCCCCC2)cccn1Cc1cccc(F)c1	none
COc1ccc(S(=O)(=O)NCc2ccc(F)cc2)cc1OC	Pf apPOL block 68
O=C(NCc1cccc(F)c1)C1CCN(c2cncnc2N2CCCC2)CC1	none
Cc1[nH]c2ccccc2c1C(=O)C(=O)NC1CCCCCC1	none
COc1cc2c(c([N+](=O)[O-])c1)NC(C(C)C)C1CC=CC21 (centres undefined)	mHTT-CaM PPI inh 97
COc1nn(C)cc1C(=O)Nc1cc(C)nn1-c1nc(C)cc(=O)[nH]1	none
CC(=O)Nc1nc(C)c(-c2csc(Nc3ccccn3)n2)s1	mHTT-CaM PPI inh 54
COc1ccc([C@H]2C[C@H](O)[C@@H](n3cc(-c4ccc(F)cc4)nn3)CN2CC2CCCCC2)cc1	mHTT-CaM PPI inh 69
COc1ccccc1N1CCN(C(=O)c2ccccc2F)C(C)C1=O (centres undefined)	none
COc1ccc(C(C[N+](=O)[O-])c2c(C)[nH]c3ccccc23)cc1OC (centres undefined)	none
O=C(Nc1ccc(S(=O)(=O)N2CCCC2)cc1)c1cccc(F)c1	none
COc1ccc(C2(C(=O)N3CCC(n4nc(-c5ccsc5)ccc4=O)CC3)CC2)cc1	none
CC/C(=C\c1ccccc1)c1cccc2oc3ccccc3c12	none
O=C(COc1ccc2c(c1)OCO2)NCCOc1ccc(-c2ccccn2)nn1	mHTT-CaM PPI inh 100
CN(C(=O)CSc1nc(-c2ccc(F)cc2)cs1)c1ccccc1	none
COc1ccc(C)cc1NCc1ccccc1[N+](=O)[O-]	mHTT-CaM PPI inh 77
CCn1cc2nnn(Cc3ccco3)c(=O)c2n1	none (no result: Pf apPOL block)
CCCCN1CCN(C(=O)C2CCN(c3cncnc3N3CCOCC3)CC2)CC1	none
O=C(CCSc1ccccc1)NCCOc1ccc(-c2ccccn2)nn1	mHTT-CaM PPI inh 100
CCOc1ccc(/C=C2\SC(=NS(=O)(=O)c3ccc(C)cc3)NC2=O)cc1	mHTT-CaM PPI inh 51
